Data: PubChem BioAssay
The source made the active and inactive calls. Unless noted, no rule for the calls is given here.

Key:
[1] = A549 cell viability effects, profiling panel, calcein-AM fluorescence, 48 h, basal (AID 1162); details: higher = more signal; also: test concentration not given here
[2] = adipocyte viability effects, profiling panel, cell-based, 3T3-L1 adipocytes, calcein-AM fluorescence, 48 h, basal (AID 1163); details: 3T3-L1 adipocytes viability, higher = more signal; also: test concentration not given here
[3] = HepG2 cell viability effects, profiling panel, calcein-AM fluorescence, 48 h, basal (AID 1164); details: higher = more signal; also: test concentration not given here
[4] = MM1S cell viability effects, profiling panel, calcein-AM fluorescence, 48 h, basal (AID 1165); details: higher = more signal;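 also: viability of MM1S multiple myeloma cells under basal unstimulated conditions; test concentration not given here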
[5] = basal RPMI8226 viability, no added stimulus, profiling panel, cell-based, calcein-AM fluorescence, 48 h, PK04 Diversity Set (AID 1166); details: RPMI8226 myeloma viability, higher = more signal;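 also: cells grown under basal conditions without added stimulus; test concentration not given here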
[6] = basal HepG2 mitochondrial membrane potential changes, profiling panel, cell-based, JC-1 fluorescence, 24 h, 100 nL compound (AID 1167); details: higher = more signal; also: test concentration not given here
[7] = basal 3T3-L1 adipocyte mitochondrial potential changes, profiling panel, cell-based, JC-1 fluorescence, 3T3-L1 adipocytes, 24 h, 100 nL compound (AID 1168); details: JC-1 mitochondrial fluorescence, higher = more signal, called active from +8 up or from −8 down; also: test concentration not given here
[8] = basal RPMI8226 mitochondrial membrane potential changes, profiling panel, cell-based, JC-1 fluorescence, 24 h, 100 nL compound (AID 1169); details: RPMI8226 myeloma, JC-1 mitochondrial potential fluorescence, higher = more signal; also: test concentration not given here
[9] = basal MM1S mitochondrial membrane potential changes, profiling panel, cell-based, JC-1 fluorescence, 24 h, 100 nL compound (AID 1170); details: higher = more signal; also: test concentration not given here
[10] = A549 lung cancer cell viability effects, profiling panel, resazurin fluorescence, 24 h, PK04 Diversity Set (AID 1171); details: higher = more signal, called active from +8 up or from −8 down; also: test concentration not given here
[11] = HepG2 liver cancer cell viability effects, profiling panel, resazurin fluorescence, 24 h, PK04 Diversity Set (AID 1172); details: higher = more signal; also: test concentration not given here
[12] = basal S. cerevisiae growth modulation, no modifier, primary screen, OD600, strain BY4716, 24 h, basal condition (AID 1173); details: OD600, 24 h, higher = more signal, called active from +8 up or from −8 down
[13] = MM1S myeloma cell viability, profiling panel, resazurin fluorescence, basal, 24 h, PK04 Diversity Set (AID 1174); details: higher = more signal, called active from +8 up or from −8 down;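 also: MM1S multiple myeloma cell line; test concentration not given here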
[14] = target: Dihydroorotate dehydrogenase (quinone), mitochondrial (Plasmodium falciparum (isolate 3D7)) (UniProt Q08210); assay: PfDHODH enzyme inhibitors, primary screen, biochemical, C-terminal His tag, absorbance 600 nm (AID 1175); details: DCIP absorbance 600 nm, higher = more signal, called active from +8 up or from −8 down;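 also: recombinant parasite enzyme with a five histidine tag at its C terminus; test concentration not given here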
[15] = P. aeruginosa biofilm formation inhibitors, primary screen, strain PAO1, LB-PBS medium, absorbance 600 nm (AID 1176); also: test concentration not given here; details: P. aeruginosa PAO1 growth/biofilm, A600, 12 h; higher = more signal
[16] = S. cerevisiae RM11-1a growth modifiers, primary screen, strain RM11-1a, OD600, basal, 24 h (AID 1177); details: OD600, 24 h, higher = more signal, called active from +8 up or from −8 down;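 also: cultures grown under basal conditions with no added stressor; test concentration not given here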
[17] = E. coli acrAB mutant growth effects, primary screen, E. coli filamentation inducers, strain DRC39, OD650, 24 h (AID 1178); details: higher = more signal, called active from +8 up or from −8 down;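 also: growth measured as culture turbidity by optical density at 650 nm; test concentration not given here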
[18] = E. coli acrAB mutant growth effects, primary screen, E. coli filamentation inducers, strain DRC39, OD650, 48 h (AID 1179);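 also: screen aims at cell division blockers that make cells filament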; details: E. coli DRC39 delta-acrAB growth, higher = more signal, called active from +8 up or from −8 down
[19] = RPMI8226 myeloma cell viability, profiling panel, resazurin fluorescence, basal, 24 h, PK04 Diversity Set (AID 1180); details: higher = more signal;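 also: RPMI8826 multiple myeloma cell line at 5000 cells per well; test concentration not given here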
[20] = target: E3 ubiquitin-protein ligase XIAP (Homo sapiens) (UniProt P98170); assay: XIAP binders, primary screen, biophysical, small-molecule microarray, fluorescence 635 nm (AID 1181); details: small-molecule microarray binding, higher = more signal;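 also: score merges 667 nm emission and signal to noise over triplicate slides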
Sequence of E3 ubiquitin-protein ligase XIAP (Homo sapiens) (P98170 whole entry, looked up): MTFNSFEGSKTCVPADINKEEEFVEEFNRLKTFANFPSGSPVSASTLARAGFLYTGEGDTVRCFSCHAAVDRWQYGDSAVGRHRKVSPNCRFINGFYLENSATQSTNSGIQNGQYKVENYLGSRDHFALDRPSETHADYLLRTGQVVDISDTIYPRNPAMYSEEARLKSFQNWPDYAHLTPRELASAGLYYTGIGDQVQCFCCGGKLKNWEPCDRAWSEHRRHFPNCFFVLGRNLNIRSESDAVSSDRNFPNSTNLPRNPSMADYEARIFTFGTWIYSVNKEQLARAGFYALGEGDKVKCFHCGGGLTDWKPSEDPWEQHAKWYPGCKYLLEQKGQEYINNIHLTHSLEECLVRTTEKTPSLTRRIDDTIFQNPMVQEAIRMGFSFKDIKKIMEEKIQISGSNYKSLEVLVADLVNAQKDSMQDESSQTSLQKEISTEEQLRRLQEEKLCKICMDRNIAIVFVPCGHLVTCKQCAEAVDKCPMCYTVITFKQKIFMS

Sequence of Dihydroorotate dehydrogenase (quinone), mitochondrial (Plasmodium falciparum (isolate 3D7)) (Q08210 whole entry, looked up): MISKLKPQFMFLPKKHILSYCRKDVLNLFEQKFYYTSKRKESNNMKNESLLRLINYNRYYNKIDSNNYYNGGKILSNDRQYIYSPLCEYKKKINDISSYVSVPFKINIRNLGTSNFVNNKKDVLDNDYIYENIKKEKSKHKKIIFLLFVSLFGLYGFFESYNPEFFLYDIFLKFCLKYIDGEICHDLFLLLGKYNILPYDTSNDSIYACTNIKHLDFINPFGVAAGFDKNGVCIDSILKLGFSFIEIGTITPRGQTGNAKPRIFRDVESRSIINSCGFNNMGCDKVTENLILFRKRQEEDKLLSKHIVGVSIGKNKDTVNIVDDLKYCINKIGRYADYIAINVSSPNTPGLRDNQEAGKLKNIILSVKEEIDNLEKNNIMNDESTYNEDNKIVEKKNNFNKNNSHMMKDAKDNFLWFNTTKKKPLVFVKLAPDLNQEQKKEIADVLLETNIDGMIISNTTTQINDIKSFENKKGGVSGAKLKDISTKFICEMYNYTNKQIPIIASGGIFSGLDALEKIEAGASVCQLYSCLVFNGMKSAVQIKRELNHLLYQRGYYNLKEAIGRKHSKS

C=CCC(OC(C)=O)[C@@H]1[C@@H](N(Cc2ccc(-c3cccc(C(F)(F)F)c3)o2)C(=O)c2ccc(C)cc2)c2cc(OCCCO)ccc2N1C(=O)c1ccc2ccccc2c1 (stereo not given in full)
z-score [1]: -0.403 | z-score [2]: 0.821 | z-score [3]: 0.236 | z-score [4]: 0.47 | z-score [5]: 0.966 | z-score [6]: 3.41 | z-score [7]: 0.586 (inactive) | z-score [8]: 0.102 | z-score [9]: -0.555 | z-score [10]: 0.462 (inactive) | z-score [11]: 0.472 | z-score [12]: 0.656 (inactive) | z-score [13]: 0.845 (inactive) | composite z-score [14]: -0.689 (inactive) | z-score [15]: -0.124 (inactive) | z-score [16]: 0.544 (inactive) | z-score [17]: -0.0973 (inactive) | z-score [18]: 0.759 (inactive) | z-score [19]: 1.37 | composite z-score [20]: -0.0878

CCCNC(=O)[C@@]1(c2ccc([N+](=O)[O-])cc2)CC(=O)N(C2CCCCC2)[C@@H]1c1ccc(CO)cc1
z-score [1]: 0.663 | z-score [2]: 0.29 | z-score [3]: 0.196 | z-score [4]: -0.409 | z-score [5]: 0.46 | z-score [6]: 0.536 | z-score [7]: -1.19 (inactive) | z-score [8]: -0.506 | z-score [9]: 0.773 | z-score [10]: 1.13 (inactive) | z-score [11]: -0.347 | z-score [12]: 0.262 (inactive) | z-score [13]: 0.411 (inactive) | composite z-score [14]: 0.666 (inactive) | z-score [15]: 0.304 (inactive) | z-score [16]: 1.83 (inactive) | z-score [17]: 0.117 (inactive) | z-score [18]: -0.194 (inactive) | z-score [19]: 0.543 | composite z-score [20]: -0.173

O=C(CS)NCCCCCCNC(=O)[C@H]1C[C@H]2C(=O)N[C@@H](Cc3ccccc3)C(=O)N2[C@H]1c1ccc(O)cc1
z-score [1]: 0.215 | z-score [2]: 0.0724 | z-score [3]: -0.521 | z-score [4]: -1.51 | z-score [5]: 0.388 | z-score [6]: -1.57 | z-score [7]: -1.09 (inactive) | z-score [8]: -0.254 | z-score [9]: 0.046 | z-score [10]: 1.26 (inactive) | z-score [11]: 0.504 | z-score [12]: 0.588 (inactive) | z-score [13]: -0.619 (inactive) | composite z-score [14]: -0.0269 (inactive) | z-score [15]: 0.836 (inactive) | z-score [16]: 0.252 (inactive) | z-score [17]: 0.0577 (inactive) | z-score [18]: -0.983 (inactive) | z-score [19]: 0.158 | composite z-score [20]: -0.166

COC(=O)c1c(CC[C@@H](CO)NC(=O)N2CCC[C@H]2Cn2cc(Cc3ccccc3)nn2)oc(C(C)=O)c1C(=O)OC
z-score [1]: -0.105 | z-score [2]: -0.25 | z-score [3]: -0.904 | z-score [4]: 0.823 | z-score [5]: -1.41 | z-score [6]: -0.123 | z-score [7]: -0.0157 (inactive) | z-score [8]: 0.127 | z-score [9]: -0.236 | z-score [10]: 0.435 (inactive) | z-score [11]: 0.448 | z-score [12]: -1.36 (inactive) | z-score [13]: -0.362 (inactive) | composite z-score [14]: -0.378 (inactive) | z-score [15]: -1.27 (inactive) | z-score [16]: -0.245 (inactive) | z-score [17]: 0.745 (inactive) | z-score [18]: 0.312 (inactive) | z-score [19]: -0.394 | composite z-score [20]: 0

C=CCC(OC(C)=O)[C@@H]1[C@@H](N(Cc2cc3ccccc3o2)C(=O)c2ccc(C)cc2)c2cc(OCCCO)ccc2N1C(=O)Cc1ccc(OC)cc1 (stereo not given in full)
z-score [1]: 1.09 | z-score [2]: 0.426 | z-score [3]: 0.979 | z-score [4]: -0.143 | z-score [5]: 0.166 | z-score [6]: 2.52 | z-score [7]: 0.235 (inactive) | z-score [8]: 0.83 | z-score [9]: 0.449 | z-score [10]: 0.951 (inactive) | z-score [11]: 0.564 | z-score [12]: -0.859 (inactive) | z-score [13]: 0.655 (inactive) | composite z-score [14]: 0.889 (inactive) | z-score [15]: 0.0885 (inactive) | z-score [16]: 0.634 (inactive) | z-score [17]: -0.506 (inactive) | z-score [18]: -0.0196 (inactive) | z-score [19]: 0.618 | composite z-score [20]: -0.102
